Data from PubChem BioAssay (Tox21).
“And” between values parts separate entries of the source, which are not always exact repeats. Equal entries are not always repeated. Records with an inconclusive call do not appear. Entries that show only a call come without a potency. The source made the active and inactive calls. Calls come from the whole dose curve; as a rule, active = well fitted inhibition curve with a large enough effect in the signal ratio in the repeat runs (not every such curve was filed as active); inconclusive = weak or mixed curves, or effect the other way; inactive = no such curve, though single readings can be large or run the other way; the % refers to the signal ratio.

biological target: Glucocorticoid receptor (Homo sapiens) (UniProt P04150); assay: qHTS assay to identify small molecule antagonists of the glucocorticoid receptor (GR) signaling pathway (AID 720692); details: GR-bla HeLa, beta-lactamase FRET ratio, dexamethasone-stimulated, 18 h; series mostly up to 58.5 µM
Sequence (P04150 whole entry, looked up): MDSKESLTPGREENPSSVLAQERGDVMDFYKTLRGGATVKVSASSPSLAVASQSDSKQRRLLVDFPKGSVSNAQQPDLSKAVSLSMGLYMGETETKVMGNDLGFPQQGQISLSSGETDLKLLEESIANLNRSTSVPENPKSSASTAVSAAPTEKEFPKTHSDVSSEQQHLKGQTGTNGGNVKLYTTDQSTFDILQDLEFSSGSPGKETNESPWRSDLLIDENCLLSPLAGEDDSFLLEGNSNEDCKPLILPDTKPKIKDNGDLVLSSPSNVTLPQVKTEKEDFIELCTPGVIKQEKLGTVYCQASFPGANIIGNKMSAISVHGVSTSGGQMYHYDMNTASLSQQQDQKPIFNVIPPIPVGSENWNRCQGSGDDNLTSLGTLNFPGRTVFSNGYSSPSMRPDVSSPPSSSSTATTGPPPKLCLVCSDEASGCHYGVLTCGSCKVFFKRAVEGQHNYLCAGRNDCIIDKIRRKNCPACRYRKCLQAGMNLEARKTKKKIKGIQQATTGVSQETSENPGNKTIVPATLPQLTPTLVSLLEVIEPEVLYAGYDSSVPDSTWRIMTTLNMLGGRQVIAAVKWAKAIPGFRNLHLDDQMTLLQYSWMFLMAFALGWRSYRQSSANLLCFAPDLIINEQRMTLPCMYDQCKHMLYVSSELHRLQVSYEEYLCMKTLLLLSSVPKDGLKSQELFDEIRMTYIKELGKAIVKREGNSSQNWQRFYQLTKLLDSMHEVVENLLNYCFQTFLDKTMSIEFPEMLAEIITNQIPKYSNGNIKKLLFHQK
Description: U.S. Tox21 Program National Center for Advancing Translational Sciences [NCATS] NIH Chemical Genomics Center [NCGC] U.S. Environmental Protection Agency [EPA] National Institutes of Environmental Health Sciences [NIEHS] National Toxicology Program [NTP] U.S. Food and Drug Administration [FDA] Tox21 Assay Overview: The Glucocorticoid receptor (GR) is one of the members of the nuclear receptor family of ligand-dependent transcription factors. GR plays a critical role in carbohydrate, protein and lipid metabolisms and programmed cell death. CellSensor GR-bla HeLa cell line (Invitrogen) contains a beta-lactamase reporter gene under the control of the glucocorticoid response element stably integrated into HeLa cells, a cervical cancer cell line that expresses glucocorticoid receptor. The activation of the reporter gene under culture conditions can be detected by fluorescence intensity. This cell line has been used to screen the Tox21 10K compound library and to identify the compounds that inhibit the GR signaling.
Tox21 Assay Protocol Summary: The GR-bla HeLa cells were dispensed at 1500 cells/5 ul/well in 1536-well black wall/clear bottom plates using a Multidrop Combi (ThermoFisher Scientific, Waltham, MA) dispenser. After the assay plates were incubated at a 37 C/5% CO2 incubator for 4 hours, 23 nL of compounds dissolved in DMSO, positive controls or DMSO only was transferred to the assay plate by a pintool station (Kalypsys, San Diego, CA), followed by addition of 1 uL of dexamethasone (5 nM, final concentration in the well). The plates were incubated at 37 C for 18 hours. After 1 uL of LiveBLAzerTM B/G FRET substrate was added using a Flying Reagent Dispenser (Aurora Discovery, San Diego, CA), the plates were incubated at room temperature for 2 hours, and fluorescence intensity was measured by an Envision plate reader (PerkinElmer, Shelton, CT).
Potency is the fitted concentration of half-maximal effect.

SMILES | Potency
C=CC(=O)OCC(C)OCC(C)OCC(C)OC(=O)C=C (stereo not given) | 43.6 µM (active)
CCCCC(CC)COCCCN (stereo not given) | inactive
C=Cc1c(C)c2cc3[nH]c(cc4nc(cc5nc(cc1[nH]2)C(C)=C5CCC(=O)O)C(CCC(=O)O)=C4C)c(C)c3C=C | inactive
CCCCCCc1ccc(N)cc1 | inactive
CCCCCCCCCCCCCCCCCBr | inactive
O=S(=O)(O)c1ccc(O)c2ncccc12 | inactive
C[Si](C)O[Si](C)(C)O[Si](C)(C)O[Si](C)C | inactive
O=c1[nH]cnc2ccccc12 | inactive
COc1ccccc1OC(=O)Oc1ccccc1OC | inactive
Cc1cc(NC(=O)C(=O)O)cc(C)c1Oc1ccc(O)c2c1CCC2 | inactive
CC(C)=CCCC(C)CC=O (stereo not given) | inactive
C=C(C)C(=O)OCCOc1ccccc1 | inactive
CCOc1ccc(NC(=O)CC(C)=O)cc1 | inactive
CC(C)c1cccc(C(C)C)c1NC(=O)NS(=O)(=O)c1cc(C(C)(C)O)co1 | inactive
CC(=O)CC(=O)c1ccccc1 | inactive
CCCCCCCCCO | inactive
Cn1c(NCCN(CCO)CCCc2ccc([N+](=O)[O-])cc2)cc(=O)n(C)c1=O | inactive
CCCCCCCC/C=C\CCCCCCCC(N)=O | inactive
COC(=O)CSc1cc(N=c2sc(=O)n3n2CCCC3)c(F)cc1Cl | inactive
COc1ccc(OC)c(OC)c1 | inactive

SMILES | Potency
NC(=S)N/N=C/c1cccnc1 | inactive
Cc1ccc(C(C)c2ccc(C)c(C)c2)cc1C | inactive
Cn1c(=O)c2c(ncn2CC(O)CO)n(C)c1=O (stereo not given) | inactive
C=CC(=O)OCCOC(=O)CCC(=O)O | inactive
COC(Cc1ccccc1)OC | inactive
Cc1ccc(C(N)=O)cc1N | inactive
CC(=O)O[C@@H]1C(=O)O[C@@H]2[C@H]1OC(=O)[C@@H]2OC(C)=O | inactive
O=C(O)Cc1cc(I)c(Oc2ccc(O)c(I)c2)c(I)c1 | 9.1 µM (active) and 3.47 µM (active)
CC(=O)c1c(C)c([N+](=O)[O-])c(C(C)(C)C)c([N+](=O)[O-])c1C | inactive
CCCCCCCCCCCCCCC1CO1 (stereo not given) | inactive
CC(C)CC=O | inactive
CC(C)(C)C1CCCCC1O (stereo not given) | inactive
CC/C(=C\C(=N/O)C(N)=O)C(C)[N+](=O)[O-] (stereo not given) | inactive
CNCC[C@@H](Oc1ccccc1C)c1ccccc1 | inactive
CC(Cc1cccc(C(F)(F)F)c1)NCCOC(=O)c1ccccc1 (stereo not given) | inactive
O=C(CC(=O)c1ccccc1)c1ccccc1 | inactive
C=CCCCCCC | inactive
Cc1ccc(C)o1 | inactive
NC[C@H]1O[C@H](O[C@H]2[C@H](O)[C@@H](O[C@H]3O[C@H](CO)[C@@H](O)[C@H](N)[C@H]3O)[C@H](N)C[C@@H]2N)[C@H](O)[C@@H](O)[C@@H]1O | inactive
CC(C)(C)c1cc(CO)cc(C(C)(C)C)c1O | 44.5 µM (active)
